Data as given in PubChem BioAssay (NCATS).
Records with an inconclusive call do not appear. Calls of active or inactive are those of the source. Calls follow the shape of the dose curve; as a rule, active = well fitted inhibition curve with a large enough effect; inconclusive = small, poorly fitted or top-dose-only effect; inactive = no such curve, though single readings can be large or run the other way.

Each compound was assayed against Rap guanine nucleotide exchange factor 4 (Homo sapiens) (UniProt Q8WZA2) (assay: Confirmatory qHTS for antagonist of cAMP-regulated guanine nucleotide exchange factor 4 (EPAC2) (AID 1645885; also: nearly all actives have a fitted effect of over 25% in size)). Settings: EPAC2 Rap1B-BODIPY-GDP exchange fluorescence, biochemical; series mostly up to 12.7 µM.
Rap guanine nucleotide exchange factor 4 (Homo sapiens), sequence (Q8WZA2 whole entry, looked up): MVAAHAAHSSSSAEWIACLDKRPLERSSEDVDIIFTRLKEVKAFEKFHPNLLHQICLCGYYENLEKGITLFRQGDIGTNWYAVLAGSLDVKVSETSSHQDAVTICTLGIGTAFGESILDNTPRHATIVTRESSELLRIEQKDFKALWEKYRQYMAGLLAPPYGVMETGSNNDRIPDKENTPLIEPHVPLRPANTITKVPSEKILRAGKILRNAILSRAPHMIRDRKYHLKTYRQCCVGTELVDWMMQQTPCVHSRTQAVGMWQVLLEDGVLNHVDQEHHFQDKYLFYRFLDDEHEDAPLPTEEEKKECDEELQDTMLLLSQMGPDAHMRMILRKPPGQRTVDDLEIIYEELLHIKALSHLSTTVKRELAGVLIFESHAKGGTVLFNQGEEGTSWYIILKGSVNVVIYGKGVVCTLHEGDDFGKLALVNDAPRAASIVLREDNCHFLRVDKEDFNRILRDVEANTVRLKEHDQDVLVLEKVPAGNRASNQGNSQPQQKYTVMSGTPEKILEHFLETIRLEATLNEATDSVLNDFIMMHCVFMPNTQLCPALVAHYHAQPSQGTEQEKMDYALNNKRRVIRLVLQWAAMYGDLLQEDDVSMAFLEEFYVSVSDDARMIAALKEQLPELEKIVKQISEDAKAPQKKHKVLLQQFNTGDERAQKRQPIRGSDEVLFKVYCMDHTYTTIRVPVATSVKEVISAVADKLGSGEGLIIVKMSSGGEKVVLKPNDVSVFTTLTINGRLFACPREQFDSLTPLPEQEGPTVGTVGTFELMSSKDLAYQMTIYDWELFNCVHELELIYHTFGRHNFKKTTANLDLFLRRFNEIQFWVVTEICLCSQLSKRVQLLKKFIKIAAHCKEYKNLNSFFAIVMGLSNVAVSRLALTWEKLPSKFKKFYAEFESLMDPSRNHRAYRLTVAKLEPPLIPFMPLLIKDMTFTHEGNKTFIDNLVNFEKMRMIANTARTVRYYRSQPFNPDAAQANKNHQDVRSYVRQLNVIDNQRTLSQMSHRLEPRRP
Potency is read from the fitted curve at half-maximal effect.

Potency, active:
CC(C)CCOP(=O)(c1ccc(N(C)C)cc1)C(O)c1ccc(Cl)cc1Cl (centres undefined) 19 µM, C[C@H](CO)N1C[C@H](C)[C@@H](CN(C)Cc2ccc(Cl)c(Cl)c2)Oc2c(NC(=O)CCC(F)(F)F)cccc2C1=O 19 µM, O=C(O)CCCC(=O)N1CCN(c2nc(-c3ccccc3Cl)c3cc(Br)ccc3n2)CC1 13.5 µM

Potency, inactive:
CCCC[C@H]1COCCS(=O)(=O)N1Cc1ccc(Br)cc1, CN(CC(=O)Nc1ccc(F)cc1)C(=O)COC(=O)C1CCN(c2ccc(C(F)(F)F)cn2)CC1, Cc1cc(-c2ccc(/C=N/n3cnnc3)o2)ccc1Cl, CCCCC[C@@H](C)N1C[C@H](COCc2ccccc2)Oc2cc(N3CC[C@@H](O)C3)ccc2S1(=O)=O, O=C(O)c1cc(NN=Nc2cccc([N+](=O)[O-])c2)cc([N+](=O)[O-])c1, Cc1cccc(N2C(=O)C(O)=C(C(=O)c3cccs3)C2c2cccc(Oc3ccccc3)c2)n1 (centres undefined), C=CCNC(=O)c1oc2ccc(S(=O)(=O)N(CC)CC)cc2c1C, CC(C)C[C@H](NC(=O)C1(c2ccccc2)CCN(C(=O)OC(C)(C)C)CC1)C(=O)N1CCC[C@H]1C(=O)O, Cc1cc(C)cc(N(CC(=O)Nc2ccc(C(F)(F)F)cc2)S(=O)(=O)c2c(C)[nH]c(=O)[nH]c2=O)c1, COCOCCn1cc(CN2CCS(=O)(=O)N(Cc3ccc(-c4ccc(OC)cc4)cc3)C(CC(C)C)C2=O)nn1 (centres undefined), O=C(CSc1nccn1Cc1ccc(Cl)cc1)Nc1ccc2c(c1)OCO2
